Calls of active or inactive are those of the source.
Experiments:
[1] = optical density shifts of acrAB sulA E. coli – strain DRC41, OD650, 48 h, E. coli filamentation inducer project, primary screen (AID 1152); details: higher = more signal, called active from +8 up or from −8 down;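 further: E. coli MC1000 strain DRC41 lacking acrAB efflux pump and sulA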
[2] = probe aLefty1 binding on compound microarray – biochemical, small-molecule microarray, 635/667 nm fluorescence, primary screen (AID 1153); details: higher = more signal;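 further: score merges spot fluorescence with signal-to-noise ratio from the scanned slide images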
[3] = plasmodial surface anion channel blockers, osmotic lysis – cell-based, P. falciparum Indochina, OD700, 1 h, primary screen (AID 1154); details: P. falciparum Indochina infected RBC osmotic lysis, higher = more signal, called active from +8 up or from −8 down
[4] = plasmodial surface anion channel blockers, osmotic lysis – cell-based, P. falciparum Indochina, OD700, 2 h, primary screen (AID 1155);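 further: lysis reports solute entry through the parasite surface anion channel PSAC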; details: P. falciparum Indochina infected erythrocytes, higher = more signal, called active from +8 up or from −8 down
[5] = changes in parasitized red cell lysis, either direction – P. falciparum Indochina, OD700, 3 h, PSAC antagonist project, primary screen (AID 1156); details: P. falciparum-infected erythrocytes, osmotic lysis, higher = more signal, called active from +8 up or from −8 down
[6] = plasmodial surface anion channel blockers, osmotic lysis – cell-based, P. falciparum Indochina, OD700, 18 h, primary screen (AID 1157); details: P. falciparum Indochina infected erythrocytes, osmotic lysis OD700, 18 h; higher = more signal, called active from +8 up or from −8 down
[7] = S6 kinase pathway phospho-S6 level changes – cell-based, A549, cytoblot, luminescence, serum-stimulated, primary screen (AID 1158); details: 5 h, higher = more signal;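 further: serum-stimulated A549 lung adenocarcinoma cells; signal is phosphorylated S6 detected by cytoblot immunostaining with HRP secondary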
[8] = target: NADPH oxidase 2 (Homo sapiens) (UniProt P04839); assay: compounds shifting NOX2 Amplex Red fluorescence – cell-based, HEK293-NOX2, PMA-stimulated, NOX inhibitor project, primary screen (AID 1159); details: 45 min, higher = more signal, called active from +8 up or from −8 down; further: test concentration not given here
[9] = target: NADPH oxidase 4 (Homo sapiens) (UniProt Q9NPH5); assay: compounds shifting NOX4 Amplex Red fluorescence – cell-based, HEK293-NOX4, tetracycline-induced, NOX inhibitor project, primary screen (AID 1160); details: HEK293-NOX4, Amplex Red H2O2 fluorescence, 45 min; higher = more signal, called active from +8 up or from −8 down
[10] = target: NADPH oxidase 5 (Homo sapiens) (UniProt Q96PH1); assay: compounds shifting NOX5 Amplex Red fluorescence – cell-based, HEK293-NOX5, NOX inhibitor project, primary screen (AID 1161); details: HEK293-NOX5, ionomycin, 45 min, higher = more signal
[11] = compound effects on lung adenocarcinoma cell viability – A549, calcein-AM fluorescence, 48 h, basal, profiling panel (AID 1162); details: higher = more signal; further: test concentration not given here
[12] = compound effects on differentiated 3T3-L1 adipocyte viability – cell-based, 3T3-L1 adipocytes, calcein-AM fluorescence, 48 h, basal, profiling panel (AID 1163); details: 3T3-L1 adipocytes viability, higher = more signal; further: test concentration not given here
[13] = compound effects on hepatocellular carcinoma cell viability – HepG2, calcein-AM fluorescence, 48 h, basal, profiling panel (AID 1164); details: higher = more signal; further: test concentration not given here
[14] = compound effects on multiple myeloma cell viability – MM1S, calcein-AM fluorescence, 48 h, basal, profiling panel (AID 1165); details: higher = more signal;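 further: viability of MM1S multiple myeloma cells under basal unstimulated conditions; test concentration not given here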
[15] = calcein-AM signal in unstimulated myeloma cells – cell-based, calcein-AM fluorescence, 48 h, PK04 Diversity Set, profiling panel (AID 1166); details: RPMI8226 myeloma viability, higher = more signal;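 further: cells grown under basal conditions without added stimulus; test concentration not given here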
[16] = JC-1 mitochondrial signal, unstimulated HepG2 cells – cell-based, JC-1 fluorescence, 24 h, 100 nL compound, profiling panel (AID 1167); details: HepG2 mitochondrial potential, higher = more signal; further: test concentration not given here
[17] = JC-1 mitochondrial signal, unstimulated adipocytes – cell-based, JC-1 fluorescence, 3T3-L1 adipocytes, 24 h, 100 nL compound, profiling panel (AID 1168); details: JC-1 mitochondrial fluorescence, higher = more signal, called active from +8 up or from −8 down; further: test concentration not given here
[18] = JC-1 mitochondrial signal, unstimulated myeloma cells – cell-based, JC-1 fluorescence, RPMI8226, 24 h, 100 nL compound, profiling panel (AID 1169); details: JC-1 mitochondrial potential fluorescence, higher = more signal; further: test concentration not given here
[19] = JC-1 mitochondrial signal, unstimulated MM1S myeloma – cell-based, JC-1 fluorescence, 24 h, 100 nL compound, profiling panel (AID 1170); details: MM1S mitochondrial potential, higher = more signal; further: test concentration not given here
[20] = resazurin metabolic signal in A549 cells – cell-based, resazurin fluorescence, 24 h, PK04 Diversity Set, profiling panel (AID 1171); details: A549 viability, higher = more signal, called active from +8 up or from −8 down; further: test concentration not given here

NADPH oxidase 2 (Homo sapiens), sequence (P04839 whole entry, looked up): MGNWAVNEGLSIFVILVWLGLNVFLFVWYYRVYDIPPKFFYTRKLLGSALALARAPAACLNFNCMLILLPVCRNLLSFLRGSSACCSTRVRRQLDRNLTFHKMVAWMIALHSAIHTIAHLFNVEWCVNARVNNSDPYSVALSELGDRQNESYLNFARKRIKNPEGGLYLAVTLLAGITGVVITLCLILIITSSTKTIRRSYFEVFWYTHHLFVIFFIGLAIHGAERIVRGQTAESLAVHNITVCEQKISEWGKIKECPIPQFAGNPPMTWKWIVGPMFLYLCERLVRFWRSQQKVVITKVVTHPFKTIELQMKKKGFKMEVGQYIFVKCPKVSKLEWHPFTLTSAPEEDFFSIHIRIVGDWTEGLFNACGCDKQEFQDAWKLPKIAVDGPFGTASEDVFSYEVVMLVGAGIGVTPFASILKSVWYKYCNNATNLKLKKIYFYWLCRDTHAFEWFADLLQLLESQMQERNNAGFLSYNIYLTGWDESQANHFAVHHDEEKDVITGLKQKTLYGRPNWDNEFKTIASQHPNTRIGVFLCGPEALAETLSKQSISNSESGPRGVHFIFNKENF
NADPH oxidase 5 (Homo sapiens), sequence (Q96PH1 whole entry, looked up): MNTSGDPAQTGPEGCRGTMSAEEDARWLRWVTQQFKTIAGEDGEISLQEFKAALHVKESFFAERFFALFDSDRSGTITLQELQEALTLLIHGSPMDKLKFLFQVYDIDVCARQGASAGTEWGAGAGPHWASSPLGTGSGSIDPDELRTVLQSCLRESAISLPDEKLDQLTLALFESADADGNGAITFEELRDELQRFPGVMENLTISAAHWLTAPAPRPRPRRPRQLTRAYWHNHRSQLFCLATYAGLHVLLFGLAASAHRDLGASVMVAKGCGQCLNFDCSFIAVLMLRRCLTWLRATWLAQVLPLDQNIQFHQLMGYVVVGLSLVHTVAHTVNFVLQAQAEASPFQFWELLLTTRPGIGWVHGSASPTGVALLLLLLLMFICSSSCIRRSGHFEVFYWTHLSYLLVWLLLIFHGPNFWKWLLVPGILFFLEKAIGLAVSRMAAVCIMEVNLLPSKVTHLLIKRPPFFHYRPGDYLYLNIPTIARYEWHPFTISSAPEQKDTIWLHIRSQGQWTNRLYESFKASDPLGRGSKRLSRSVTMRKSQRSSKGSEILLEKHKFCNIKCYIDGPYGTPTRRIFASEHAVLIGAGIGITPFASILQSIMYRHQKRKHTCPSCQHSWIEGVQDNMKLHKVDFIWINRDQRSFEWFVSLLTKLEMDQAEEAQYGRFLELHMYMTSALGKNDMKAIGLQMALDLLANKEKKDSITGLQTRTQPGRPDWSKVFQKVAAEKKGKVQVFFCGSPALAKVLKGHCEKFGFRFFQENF
NADPH oxidase 4 (Homo sapiens), sequence (Q9NPH5 whole entry, looked up): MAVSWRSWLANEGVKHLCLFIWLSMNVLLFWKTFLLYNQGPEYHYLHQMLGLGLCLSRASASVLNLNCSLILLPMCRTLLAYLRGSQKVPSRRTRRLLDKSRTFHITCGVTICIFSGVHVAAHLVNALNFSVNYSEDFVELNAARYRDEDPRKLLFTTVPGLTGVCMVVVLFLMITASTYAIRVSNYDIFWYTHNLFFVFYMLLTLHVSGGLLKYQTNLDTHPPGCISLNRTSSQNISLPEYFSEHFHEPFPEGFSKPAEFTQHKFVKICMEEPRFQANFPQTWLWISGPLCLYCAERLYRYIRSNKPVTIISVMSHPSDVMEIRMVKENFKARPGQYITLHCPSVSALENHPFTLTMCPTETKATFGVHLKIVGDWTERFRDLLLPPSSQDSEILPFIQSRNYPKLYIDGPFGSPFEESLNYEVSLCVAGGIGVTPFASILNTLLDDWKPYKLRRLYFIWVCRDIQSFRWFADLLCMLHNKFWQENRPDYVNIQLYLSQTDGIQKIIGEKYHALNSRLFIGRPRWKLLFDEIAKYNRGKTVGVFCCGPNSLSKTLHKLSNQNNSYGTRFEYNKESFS

C=CCN1C(=O)[C@@]2(CC=C)N=C(c3ccc(OCCCO)cc3)O[C@H]2c2ccccc21
z-score [1]: 1.92 (inactive)
composite z-score [2]: 0.547
z-score [3]: 34.5 (active)
z-score [4]: 30.9 (active)
z-score [5]: 3.11 (inactive)
z-score [6]: 9.88 (active)
z-score [7]: 1.63
z-score [8]: -2.21 (inactive)
z-score [9]: 0.796 (inactive)
z-score [10]: -0.809
z-score [11]: 0.248
z-score [12]: 1.68
z-score [13]: -0.515
z-score [14]: -3.41
z-score [15]: -3.72
z-score [16]: 1.62
z-score [17]: 2.61 (inactive)
z-score [18]: -1.02
z-score [19]: -2.1
z-score [20]: -2.08 (inactive)

O=C(N1CCCCC1)[C@]1(Cc2ccccc2)N=C(c2ccc(OCCCO)cc2)O[C@@H]1c1ccccc1
z-score [1]: -0.834 (inactive)
composite z-score [2]: 0.446
z-score [3]: 28 (active)
z-score [4]: 20.6 (active)
z-score [5]: 0.696 (inactive)
z-score [6]: 1.28 (inactive)
z-score [7]: 2.33
z-score [8]: -2.82 (inactive)
z-score [9]: -1.37 (inactive)
z-score [10]: -1.7
z-score [11]: -1.69
z-score [12]: 1.16
z-score [13]: -2.04
z-score [14]: -3.35
z-score [15]: -4.43
z-score [16]: -1.06
z-score [17]: -0.515 (inactive)
z-score [18]: -1.26
z-score [19]: -2.03
z-score [20]: 0.528 (inactive)

O=C1C[C@]2(c3ccc([N+](=O)[O-])cc3)C(=O)N(CC(F)(F)F)c3cc(CO)ccc3[C@H]2N1C1CCCCC1
z-score [1]: 0.983 (inactive)
composite z-score [2]: -0.233
z-score [3]: -0.524 (inactive)
z-score [4]: 0.345 (inactive)
z-score [5]: 0.503 (inactive)
z-score [6]: 0.133 (inactive)
z-score [7]: -0.116
z-score [8]: -0.502 (inactive)
z-score [9]: 0.00678 (inactive)
z-score [10]: 0.428
z-score [11]: 1.81
z-score [12]: -0.677
z-score [13]: 0.203
z-score [14]: 0.0687
z-score [15]: 1
z-score [16]: 0.38
z-score [17]: 0.986 (inactive)
z-score [18]: 0.247
z-score [19]: 1.9
z-score [20]: -0.745 (inactive)

CCCC[C@@H]1C[C@H]1[C@@H](NC(=O)c1cccs1)c1ccc(-c2ccccc2)cc1
z-score [1]: -1.89 (inactive)
composite z-score [2]: 0.142
z-score [3]: 2.41 (inactive)
z-score [4]: 0.856 (inactive)
z-score [5]: -0.398 (inactive)
z-score [6]: 0.668 (inactive)
z-score [7]: -0.993
z-score [8]: -0.939 (inactive)
z-score [9]: -0.827 (inactive)
z-score [10]: 0.936
z-score [11]: -0.997
z-score [12]: -0.537
z-score [13]: -0.0352
z-score [14]: -0.802
z-score [15]: -0.38
z-score [16]: 0.565
z-score [17]: -1.56 (inactive)
z-score [18]: -0.233
z-score [19]: -0.815
z-score [20]: 1.71 (inactive)

CN1C(=O)C2C=CC(C(O)C#Cc3ccccc3)N(N3CCCCC3)C2C1=O (stereo not given)
z-score [1]: -0.381 (inactive)
composite z-score [2]: 0.807
z-score [3]: 1.24 (inactive)
z-score [4]: 1.09 (inactive)
z-score [5]: 0.83 (inactive)
z-score [6]: 1.17 (inactive)
z-score [7]: -0.726
z-score [8]: -0.23 (inactive)
z-score [9]: 0.191 (inactive)
z-score [10]: -0.26
z-score [11]: -0.388
z-score [12]: -0.382
z-score [13]: -0.149
z-score [14]: 0.241
z-score [15]: 0.609
z-score [16]: -0.242
z-score [17]: 0.567 (inactive)
z-score [18]: 0.382
z-score [19]: -0.547
z-score [20]: -0.913 (inactive)

C=CCC(OC(C)=O)[C@@H]1[C@@H](N(Cc2ccc(-c3ccccc3)cc2)C(=O)c2ccc(-c3ccccc3)cc2)c2cc(OCCCO)ccc2N1C(=O)Cc1ccc2ccccc2c1 (stereo not given in full)
z-score [1]: -0.706 (inactive)
composite z-score [2]: 0.155
z-score [3]: 0.05 (inactive)
z-score [4]: 0.129 (inactive)
z-score [5]: -0.472 (inactive)
z-score [6]: 0.408 (inactive)
z-score [7]: -0.309
z-score [8]: 0.795 (inactive)
z-score [9]: 1 (inactive)
z-score [10]: 0.532
z-score [11]: -0.475
z-score [12]: 0.367
z-score [13]: 0.325
z-score [14]: -2.3
z-score [15]: -0.806
z-score [16]: 0.96
z-score [17]: -1.07 (inactive)
z-score [18]: -0.793
z-score [19]: 0.292
z-score [20]: 1.2 (inactive)

C=CCC(OC(C)=O)[C@@H]1[C@@H](N(Cc2cc3ccccc3o2)C(=O)c2cccc3ccccc23)c2cc(OCCCO)ccc2N1C(=O)c1ccc(-c2ccccc2)cc1 (stereo not given in full)
z-score [1]: 1.45 (inactive)
composite z-score [2]: 0.0341
z-score [3]: 1.01 (inactive)
z-score [4]: 0.0907 (inactive)
z-score [5]: 0.358 (inactive)
z-score [6]: 0.554 (inactive)
z-score [7]: 0.332
z-score [8]: 0.52 (inactive)
z-score [9]: -1.87 (inactive)
z-score [10]: -2.43
z-score [11]: 0.067
z-score [12]: 0.509
z-score [13]: 0.168
z-score [14]: 0.612
z-score [15]: -2.25
z-score [16]: 3.47
z-score [17]: 0.0822 (inactive)
z-score [18]: -0.448
z-score [19]: 0.955
z-score [20]: -0.808 (inactive)

O=C(c1ccccc1)N1C(=O)[C@]2(COC(c3ccc(OCCCO)cc3)=N2)Cc2ccccc21
z-score [1]: -0.788 (inactive)
composite z-score [2]: 0.638
z-score [3]: 27.1 (active)
z-score [4]: 17.8 (active)
z-score [5]: 3.39 (inactive)
z-score [6]: 1.35 (inactive)
z-score [7]: -0.394
z-score [8]: -0.0343 (inactive)
z-score [9]: 0.0715 (inactive)
z-score [10]: -1.69
z-score [11]: -0.525
z-score [12]: 0.6
z-score [13]: -0.92
z-score [14]: -1.72
z-score [15]: -3.77
z-score [16]: -1.23
z-score [17]: -0.03 (inactive)
z-score [18]: -1.26
z-score [19]: -1.49
z-score [20]: -0.272 (inactive)
